From PubChem BioAssay (NCI) come the findings set out here.

Test systems include HCT-15 colon; HT29 colon; SNB-75 CNS; SNB-19 CNS; U251 CNS; PC-3 prostate; SK-MEL-5 melanoma; UACC-62 melanoma; LOX IMVI melanoma; SK-MEL-28 melanoma; SK-MEL-2 melanoma; EKVX NSCLC; SN12C renal; UO-31 renal; TK-10 renal; ACHN renal; CAKI-1 renal; A498 renal; CCRF-CEM leukemia; MOLT-4 leukemia.
What all share (test): NCI-60 one-dose screen, 48 h (100 = growth as untreated, 0 = no growth, -100 = all killed)
What all share (details): 10 µM unless noted

The panel holds about 83,000 compounds, 20% with a hit somewhere; the sample as a whole holds those more often.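 Step 1: grow cells in 96-well plates. Step 2: add test compound at a single concentration. Step 3: incubate 48 h. Step 4: record percent growth.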 Unmarked numbers belong to inactive results. Activity calls are given as the source filed them. How the source made its calls: active means growth percent below 10; inactive means the rest.

For `CC(C)OC(=O)Nc1ccc(-c2nc(-c3cccc(OCCN4CCOCC4)c3)c(-c3ccnc(Br)c3)[nH]2)cc1`, the growth in the test on HCT-15 colon is 4.55% (active); in the test on HT29 colon, 1.53% (active); in the test with SNB-75 CNS, -19.3% (active); in the test on SNB-19 CNS, 22.5%; in the test with U251 CNS, 17.3%; in the test on PC-3 prostate it was 19.7%. Further, the growth in the test on SK-MEL-5 melanoma is 21.7%; with UACC-62 melanoma, 15.1%; in the test on LOX IMVI melanoma it was 3.35% (active); in the test with SK-MEL-28 melanoma, 0.701% (active); in the test on SK-MEL-2 melanoma, 32.5%; in the test with EKVX NSCLC it was 50.3%. Besides, the growth is 57.6% with SN12C renal; -15.9% (active) in the test with UO-31 renal; 68.1% in the test with TK-10 renal; 28.4% in the test with ACHN renal; 35.5% with CAKI-1 renal; -9.64% (active) with A498 renal. The growth with CCRF-CEM leukemia is 16.8%.

With `CCc1ccc(Oc2c(-c3ccc(OCCc4cccc(C(F)(F)F)c4)cc3O)n[nH]c2C(F)(F)F)cc1`, the growth with HCT-15 colon is 23.8%; in the test with HT29 colon, 86.1%; with SNB-75 CNS, 63.3%; with SNB-19 CNS, 39.8%; in the test on U251 CNS, 12.1%; in the test on PC-3 prostate, 46.1%. The growth in the test on SK-MEL-5 melanoma is 42%; in the test with UACC-62 melanoma, 18.6%; with LOX IMVI melanoma, 17.6%; in the test on SK-MEL-28 melanoma, 44.3%; in the test with SK-MEL-2 melanoma it was 55.4%; in the test with EKVX NSCLC it was 50.1%. Besides, the growth in the test on SN12C renal is 19.9%; in the test with UO-31 renal, 16.1%; with TK-10 renal, 58.4%; in the test on ACHN renal it was 16.6%; in the test with CAKI-1 renal, 63.3%; with A498 renal it was 35.9%. The growth was 11.6% in the test with CCRF-CEM leukemia and 4.53% (active) in the test on MOLT-4 leukemia.

In the case of `COc1ccc2sc3c(NCCCN(C)C)nc4ccccc4c3c(=O)c2c1`, the growth with HCT-15 colon was 50.2%; with HT29 colon it was -47.5% (active); in the test with SNB-75 CNS it was 53.5%; in the test on SNB-19 CNS, 71.4%; in the test with U251 CNS, -1.18% (active); with PC-3 prostate, 63%. For the same molecule, the growth in the test on SK-MEL-5 melanoma is 66.4%; in the test on UACC-62 melanoma it was 77.3%; with LOX IMVI melanoma it was -100% (active); with SK-MEL-28 melanoma it was -73.1% (active); in the test with SK-MEL-2 melanoma, 95.9%; in the test with EKVX NSCLC it was 70%. In addition, the growth in the test with SN12C renal is 72.3%; with UO-31 renal, 48.4%; in the test with TK-10 renal, 78%; with ACHN renal, 69.9%; in the test with CAKI-1 renal, 63%; in the test on A498 renal, 17.4%. For the same molecule, the growth in the test with CCRF-CEM leukemia is 4.23% (active).

`COc1ccc(NC2=C(Br)C(=O)C(C)=C(C)C2=O)cc1`: the growth with HCT-15 colon was 91.6%; in the test with HT29 colon it was 117%; in the test on SNB-75 CNS it was 72%; in the test with SNB-19 CNS, 85.2%; with U251 CNS, 88.3%; with PC-3 prostate, 73.1%. The growth in the test with SK-MEL-5 melanoma was 92.3%; in the test with UACC-62 melanoma, 84.4%; in the test on LOX IMVI melanoma, -35.6% (active); in the test with SK-MEL-28 melanoma it was 103%; in the test on SK-MEL-2 melanoma, 92.4%; in the test on EKVX NSCLC it was 83.5%. Also, the growth in the test on SN12C renal was 79.6%; in the test on UO-31 renal, 74%; in the test with TK-10 renal, 172%; in the test with ACHN renal it was 85.6%; with CAKI-1 renal, 94.9%; in the test on A498 renal, 93.5%. Moreover, in the test on CCRF-CEM leukemia, the growth is -13.8% (active).

For the molecule `CN1C(=O)CNC(=O)[C@H](NC(=O)c2nc3ccccc3cc2O)CSSC[C@H]1C(=O)NCCCc1nc2ccccc2cc1O`, the growth with HCT-15 colon was 93.3%; in the test with HT29 colon it was 17.7%; in the test with SNB-75 CNS, 151%; with SNB-19 CNS it was 100%; with U251 CNS it was 69.1%; in the test with PC-3 prostate it was 44.7%. The growth with SK-MEL-5 melanoma was 35.2%; in the test with UACC-62 melanoma, 18.9%; with LOX IMVI melanoma it was -52.4% (active); with SK-MEL-28 melanoma it was 61.9%; in the test on SK-MEL-2 melanoma it was -12.5% (active); in the test with EKVX NSCLC, 85.4%. Besides, the growth in the test on SN12C renal was 73.4%; with UO-31 renal, 62.6%; in the test with TK-10 renal, 75%; in the test on ACHN renal, 82.3%; in the test on CAKI-1 renal, 107%; in the test on A498 renal it was 118%. Further, the growth with CCRF-CEM leukemia is 14.3%; in the test with MOLT-4 leukemia it was -4.7% (active).

With `Cc1ccc2sc3c(NCCN)nc4ccccc4c3c(=O)c2c1`, the growth in the test with HCT-15 colon is 29%; in the test with HT29 colon, 10.8%; in the test with SNB-75 CNS, 77.2%; with SNB-19 CNS, 81%; in the test on U251 CNS, 49.7%; in the test on PC-3 prostate, 79.5%. Moreover, the growth in the test with SK-MEL-5 melanoma is 95.6%; in the test with UACC-62 melanoma it was 99.4%; in the test on LOX IMVI melanoma, 15.6%; in the test with SK-MEL-28 melanoma, 111%; in the test on SK-MEL-2 melanoma, 105%; with EKVX NSCLC, 88%. The growth was 69.3% in the test with SN12C renal; 50.6% in the test with UO-31 renal; 96.2% in the test on TK-10 renal; 66.4% in the test on ACHN renal; 42.7% with CAKI-1 renal; 61.6% in the test with A498 renal. Moreover, the results for the growth in the test with CCRF-CEM leukemia and in the test on MOLT-4 leukemia were 32.8% and 49%, respectively.

With `Nc1nc2ccccc2c2c(=O)c3cc(F)ccc3sc12`, the growth in the test on HCT-15 colon was 98.6%; in the test on HT29 colon it was 99.8%; in the test on SNB-75 CNS, 93.1%; with SNB-19 CNS, 101%; in the test with U251 CNS, 105%; in the test with PC-3 prostate, 103%. Also, the growth with SK-MEL-5 melanoma was 98.5%; in the test on UACC-62 melanoma it was 102%; with LOX IMVI melanoma it was 99.6%; with SK-MEL-28 melanoma, 103%; with SK-MEL-2 melanoma, 110%; in the test on EKVX NSCLC it was 91.5%. Further, the growth in the test on SN12C renal is 101%; in the test on UO-31 renal, 91.3%; in the test on TK-10 renal, 110%; in the test on ACHN renal it was 101%; with CAKI-1 renal it was 107%; in the test on A498 renal it was 89.7%. Moreover, the growth was 105% with CCRF-CEM leukemia and 101% in the test on MOLT-4 leukemia.

As for `COc1ccc(OC)c(/C=C/c2nnc(Nc3ccccc3)o2)c1`, the growth in the test with HCT-15 colon is 90.5%; in the test on HT29 colon it was 93.6%; with SNB-75 CNS it was 82.1%; in the test on SNB-19 CNS, 96.9%; in the test on U251 CNS it was 98%; in the test on PC-3 prostate, 93.8%. The growth in the test on SK-MEL-5 melanoma is 90%; in the test with UACC-62 melanoma it was 92.1%; with LOX IMVI melanoma it was 99.5%; in the test with SK-MEL-28 melanoma it was 108%; in the test on SK-MEL-2 melanoma it was 95%; with EKVX NSCLC it was 89.9%. Besides, the growth in the test with SN12C renal was 90.1%; in the test with UO-31 renal, 94.5%; in the test with TK-10 renal, 92.5%; in the test on ACHN renal, 97.2%; with CAKI-1 renal, 78.3%; with A498 renal, 73.7%. In addition, the growth in the test on CCRF-CEM leukemia is 87.2%; with MOLT-4 leukemia, 68.3%.
